Source: PubChem BioAssay (NCI)
The panel holds about 79,000 compounds, 15% with a hit somewhere; the sample as a whole holds those more often. Unmarked numbers belong to inactive results. Active and inactive are the calls of the source. Rule as the data show it: active = growth inhibition above about 70%; inactive = the rest.

Legend:
[1] = NCI Yeast Anticancer Drug Screen. Data for the rad50 strain (AID 155);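 also: 0% = growth of vehicle-only cultures of the same strain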; details: S. cerevisiae rad50 strain growth inhibition, hits give high values
Procedure, shortened: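 Genetically altered yeast (DNA repair pathway); compound treatment; growth inhibition vs vehicle ctrl.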

[2] = NCI Yeast Anticancer Drug Screen. Data for the mec2-1 strain (AID 157); details: S. cerevisiae mec2-1 strain, hits give high values
Procedure, shortened: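 Each compound was tested on mec2-1 yeast, a strain altered in DNA damage repair or cell cycle control. Growth inhibition is reported relative to vehicle.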

[3] = NCI Yeast Anticancer Drug Screen. Data for the sgs1 mgt1 strain (AID 161);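 also: 0% = growth of cultures given vehicle only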; details: S. cerevisiae sgs1 mgt1 strain, hits give high values
Procedure, shortened: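 Test agents were incubated with a DNA-repair-mutant yeast strain. Growth was then read and compared against vehicle-treated controls.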

[4] = NCI Yeast Anticancer Drug Screen. Data for the cln2 rad14 strain (AID 165);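 also: 0% = growth equal to vehicle treated cultures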; details: S. cerevisiae cln2 rad14 strain, hits give high values
Procedure, shortened: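 Test compounds were added to cln2 rad14 yeast cultures; inhibition of growth was then determined by comparison with vehicle treatment.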

[5] = NCI Yeast Anticancer Drug Screen. Data for the bub3 strain (AID 167); details: S. cerevisiae bub3 mutant strain, hits give high values
Procedure, shortened: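 Yeast carrying a defined mutation is treated with each compound, and growth is compared with that of vehicle-exposed cells to give inhibition.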

[6] = NCI Yeast Anticancer Drug Screen. Data for the mlh1 rad18 strain (AID 175); details: S. cerevisiae mlh1 rad18 strain growth inhibition, hits give high values
Procedure, shortened: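 Inhibition values reflect reduced growth of mutant yeast versus vehicle-treated controls following compound exposure; the mutations affect DNA damage repair.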

[7] = at 5.0 µM (retest, dose inferred, filed as 0.5)
[8] = at 50.0 µM (retest, dose inferred, filed as 5.0)

Structure (SMILES) | growth inhibition [1, 7] | growth inhibition [1, 8] | growth inhibition ([1]; at 50.0 µM) | growth inhibition [2, 7] | growth inhibition [2, 8] | growth inhibition ([2]; at 50.0 µM) | growth inhibition [3, 7] | growth inhibition [3, 8] | growth inhibition ([3]; at 50.0 µM) | growth inhibition [4, 7] | growth inhibition [4, 8] | growth inhibition ([4]; at 50.0 µM) | growth inhibition [5, 7] | growth inhibition [5, 8] | growth inhibition ([5]; at 50.0 µM) | growth inhibition [6, 7] | growth inhibition [6, 8] | growth inhibition ([6]; at 50.0 µM)
COc1ccc(C=C(C(=O)c2ccccc2)C(=O)c2ccccc2)cc1 | 12% | 95% (active) | 91.3% (active) | -7% | 96% (active) | 92.3% (active) | -6% | 94% (active) | 91.3% (active) | 14% | 95% (active) | 88.5% (active) | 16% | 98% (active) | 92% (active) | -12% | 98% (active) | 90.8% (active)
N#CSc1ccc(Nc2ccc(SC#N)cc2)cc1 | 98% (active) | 98% (active) | 98.4% (active) | 99% (active) | 99% (active) | 97.6% (active) | 99% (active) | 99% (active) | 98.4% (active) | 99% (active) | 98% (active) | 97.7% (active) | 98% (active) | 97% (active) | 98.2% (active) | 99% (active) | 94% (active) | 97.8% (active)
Cc1ccc(N=Nc2ccc(N)c3ccccc23)c(S(N)(=O)=O)c1 | -4% | 38% | 27.1% | 0% | 24% | 1.95% | -1% | 51% | 44.9% | -2% | 29% | 70.8% (active) | -6% | 61% | 22.2% | 0% | 61% | 13.1%
CC1/C(=N\O)CC(c2ccccc2)N(C)C1c1ccccc1 (stereo not given) | 96% (active) | 96% (active) | 98.2% (active) | 96% (active) | 98% (active) | 98.2% (active) | 96% (active) | 97% (active) | 97.7% (active) | 58% | 78% (active) | 83.5% (active) | 94% (active) | 96% (active) | 98% (active) | 95% (active) | 97% (active) | 97.7% (active)
COc1ccc(/C=C(/NC(=O)c2ccccc2)C(=O)Nc2ccccc2)cc1OC | -13% | -6% | 3.3% | -7% | -12% | 16.1% | -6% | -5% | -18.4% | -23% | -24% | 50.5% | -6% | 9% | -8.25% | -4% | -11% | 29.3%
CC1=NOC(=O)C1N=Nc1ccc(Br)cc1C (stereo not given) | 99% (active) | 95% (active) | 93% (active) | 100% (active) | 96% (active) | 94.6% (active) | 99% (active) | 94% (active) | 94.8% (active) | 99% (active) | 94% (active) | 92.8% (active) | 99% (active) | 96% (active) | 94.5% (active) | 99% (active) | 94% (active) | 90.5% (active)
COC(=O)CCCC(=O)NC1=C(Nc2ccccc2)C(=O)c2ccccc2C1=O | 27% | 72% (active) | 45.5% | 15% | 41% | 14.5% | 22% | 50% | 52.2% | 15% | 24% | 38.6% | 33% | 67% | 61% | 23% | 60% | 16.3%
CC(C)(C)OC(=O)N(CCCCNCc1ccc2ccccc2c1)CCCNCc1ccc2ccccc2c1 | 17% | 99% (active) | 91% (active) | 19% | 99% (active) | 92.6% (active) | -7% | 99% (active) | 76.5% (active) | 3% | 98% (active) | 89% (active) | 18% | 97% (active) | 90.5% (active) | 26% | 99% (active) | 91% (active)
O=C1OC(CC(=O)c2ccccc2Cl)C(Cl)=C1Cl (stereo not given) | 6% | 33% | 38.1% | 7% | 35% | 12.6% | 39% | 52% | 58.9% | 16% | 30% | 46.6% | 1% | 37% | -0.55% | 23% | 62% | 65.7%
COC1/C=C/OC2(C)Oc3c(C)c(O)c4c5c(cc(O)c4c3C2=O)N=C(O5)/C(C)=C\C=C\C(C)C(O)C(C)C(O)C(C)C(OC(C)=O)C1C (stereo not given) | 5% | 99% (active) | 55.2% | -71% | 99% (active) | 60% | -60% | 96% (active) | 53.6% | 28% | 99% (active) | 53.5% | 3% | 99% (active) | 48.5% | 4% | 98% (active) | 60.6%
